Only some compounds are listed: those with a hit (about 8% of all), similar ones and a draw of the others.
MCF10A rereplic: inducers of DNA re-replication in MCF 10A breast cells | Potency, µM (top dose mostly 46.1 µM), for inactives: at the top dose activity, positive = re-replication, hits mostly activators | MCF 10A DNA re-replication, Hoechst nuclear intensity, 48 h | 2.9% of 350,000 active; note: % of control where 0% means no effect; nearly all actives have a fitted effect of over 50% in size
KB-3-1 cytotox: KB-3-1 parental cell cytotoxicity; KB-3-1 viability, CellTiter-Glo ATP luminescence, 72 h; Potency, µM (top dose mostly 46.1 µM), hits mostly cytotoxic; 1.4% of 400,000 active; AID 1347075; note: % is set by controls: 0 for no effect and ±100 for the full control effect; nearly all actives have a fitted effect of over 60% in size
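Parental KB-3-1 viability, qHTS format: 72 h compound exposure, 37 °C; CellTiter-Glo; media-only wells and DMSO plates as controls; concentration-effect fits on corrected data.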
SW480 rerep: inducers of DNA re-replication in SW480 colon cancer cells; SW480 DNA re-replication, Hoechst DNA content imaging, 48 h; Potency, µM (doses to about 46.1 µM), for the others: top-dose re-replication activation, hits mostly activators; 1.8% of 340,000 active; AID 624297; note: % of control where 0% means no effect; nearly all actives have a fitted effect of over 55% in size
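Per well, 250 cells were exposed to pinned compound for 48 hr. Nuclear DNA was visualised with Hoechst (40 min, 37 C) and total object intensity recorded by fluorescence scanning.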
HT1080 IDH1KD tx: HT-1080 IDH1 knockdown cell toxicity (counter line); Potency, µM (top dose mostly 46.1 µM), without a hit: at the highest dose activity, negative = toxicity, usual class: cytotoxic; 2% of 360,000 active; HT-1080 IDH1 knockdown viability, ATP luminescence, 48 h;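 note: 0% = DMSO wells and -100% = cell-free medium wells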
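HT-1080-IDH1KD cells (IDH1 knocked down), 750/well in RPMI with 5% FBS, treated with compound 48 h at 37 degrees C. Viability by CellTiter-Glo luminescence, normalised to DMSO and no-cell wells; concentration-response curves classed.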
KB-V1 MDR tox: kills drug-selected multidrug resistant KB-V1 cells; 3.4% of 400,000 active; KB-V1 MDR cells viability, CellTiter-Glo, 72 h; Potency, µM (highest dose often 46.1 µM), actives largely listed as cytotoxic; AID 1347076; note: % is set by controls: 0 for no effect and ±100 for the full control effect; nearly all actives have a fitted effect of over 60% in size
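KB-V1, DMEM (no phenol red) + 10% FBS; cpd pin-transferred, titration series; 72 h, 37 degrees C; CellTiter-Glo, luminescence. Data normalized, curve-fit.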
HT1080NT lethal: kills 2HG-producing HT-1080-NT fibrosarcoma cells; HT-1080-NT fibrosarcoma viability, CellTiter-Glo ATP luminescence, 48 h; Potency, µM (doses to about 46.1 µM), for the others: at the top dose activity, negative = less viability, hits mostly cytotoxic; 1.6% of 360,000 active;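 note: NT is the 2HG producing partner of a matched IDH1 knockdown line; 0% = DMSO-treated cells and -100% = media-only wells without cells; nearly all actives have a fitted effect of over 55% in size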
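Compounds were tested in concentration-response format on HT-1080-NT cells for 48 hours at 37 degrees C. Cell viability came from CellTiter-Glo luminescence; curves were classified by r2, response magnitude and activity.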
* marks the source's active call; other numbers are inactive results; i = inactive; ? = inconclusive; . = not tested or not shown. Calls come from the whole dose curve; as a rule, active = well fitted curve in the direction sought with a large enough effect; inconclusive = small, poorly fitted or top-dose-only effect, or another doubt; inactive = no such curve, though single readings can be large; an effect the other way counts as inactive or inconclusive. Potency is the fitted concentration of half-maximal effect.

SMILES	MCF10A rereplic	KB-3-1 cytotox	SW480 rerep	HT1080 IDH1KD tx	KB-V1 MDR tox	HT1080NT lethal
COc1ccc(-c2cn(-c3ccc(OC)cc3)c3[n+]2-c2ccccc2CC3)cc1	0.2%	3.66µM*	-2.8%	?	i	25.9µM*
COc1ccccc1NC(=O)c1nc[nH]c1C(=O)Nc1ccccc1OC	7.3%	i	7.3%	0.2%	i	8.7%
Cn1nnnc1SCCCNCc1cccc(OCc2ccc(F)cc2)c1	.	i	.	.	i	.
CCCCCn1cc2c(c1-c1ccc(Br)cc1)c(=O)n(C)c(=O)n2C	.	i	.	.	i	.
CC(c1ccccc1)N1C(=O)/C(=C/c2ccncc2)SC1=S (stereo not given)	16.4µM*	?	16.4µM*	?	?	?
CC1(c2ccc([N+](=O)[O-])cc2)Nc2ccccc2S1 (stereo not given)	8.9%	i	-0.7%	20.6µM*	i	?
O=C(NCC(c1cccs1)N1CCOCC1)c1cc(F)cc(F)c1 (stereo not given)	.	?	.	5.8µM*	?	7.31µM*
O=C(NCc1ccc(Cl)cc1)c1ccccc1CCc1ccccc1	?	i	4.8%	-5.8%	20.6µM*	-2.0%
CCc1ccc(CNC(=O)c2ccc3c(c2)N=C(C)c2cc(C)ccc2S3)cc1	.	?	.	.	i	.
Cc1ccc(C(=O)N2CCC(C)CC2)cc1C	-2.8%	i	-0.5%	0.0%	i	-0.4%
Cc1occc1C(=O)N/N=C/C1=C(N2CCOCC2)C(=C\c2ccc(Cl)cc2)/CC1	18.4µM*	i	?	11.2%	i	-0.3%
O=C(NC1CCCC1)C(c1ccncc1)N(CC1CCCO1)C(=O)Cn1nnc(-c2cccs2)n1 (stereo not given)	11.4%	?	-0.3%	3.9%	23.1µM*	15.7%
O=C(O)c1ccc(/C=C2/SC(=S)N(Cc3ccccc3)C2=O)cc1	22.8%	?	-6.9%	4.9%	i	-1.2%
CC(=O)Nc1ccc(NS(=O)(=O)c2c(C(=O)N3CCCCCC3)c(C)n(C)c2C)cc1	.	i	.	.	i	.
COC(=O)c1cc(NC(=O)CN2C(=O)C(=O)N(C3CCCC3)C2=O)cc(C(=O)OC)c1	?	.	0.2%	1.4%	.	-0.7%
Cc1cnc(N2CCC(C(N)=O)CC2)nc1-c1cccc(N(C)C)c1	.	i	.	.	i	.
CC(=O)c1sc(NC(=O)c2cc(-c3ccccc3)nn2-c2ccccc2)nc1C	?	?	3.6%	12.4%	?	21.7%
CC1CCCN(S(=O)(=O)c2ccc([N+](=O)[O-])cc2)C1 (stereo not given)	-1.2%	i	1.2%	-0.6%	i	-1.4%
CCOC(=O)N1CCN(c2cc(=O)n(Cc3ccc(F)cc3)c(=O)[nH]2)CC1	11.6µM*	i	20.6µM*	5.2%	i	3.8%
COc1ccc(CCNC(=O)c2ccc3c(c2)N=C(C)c2cc(C)ccc2S3)cc1OC	.	i	.	.	i	.
Cc1ccc(S(=O)(=O)NCC2CCC(C(=O)NCc3ccc(F)cc3)CC2)cc1 (stereo not given)	.	?	.	.	i	.
CCOc1ccc(S(=O)(=O)N2CCCCC2)c2ccccc12	?	i	-14.9%	20.6µM*	i	-11.4%
CCc1c(C)sc2c1CCN(Cc1cccc(F)c1)C2c1ccccc1 (stereo not given)	.	i	.	.	i	.
COc1ccc(N2CCN(c3cc(C)c4ccc(C)cc4n3)CC2)cc1	20.6µM*	i	6.1%	-6.2%	?	-22.5%
N#Cc1cccc(S(=O)(=O)N2CCN(c3nc(-c4cccs4)nc4ccccc34)CC2)c1	.	.	.	0.1%	.	15.4%

Screening data: PubChem BioAssay, National Center for Advancing Translational Sciences (NCATS)
